NS1 inh = influenza NS1 inhibition; Potency, µM (highest dose often 46.1 µM), for the others: top-dose activity, positive = more growth; 0.4% of 270,000 active; also: actives are rising curves; nearly all actives have a fitted effect of over 50% in size
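A cell-based growth assay was used: compounds that relieve NS1-induced slow growth of budding yeast raise OD600. Assay medium was yeast nitrogen base with ammonium sulphate and -URA supplement, pH 6.0, with 2% galactose.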
SARS PLpro yeast = SARS-CoV PLP inhibition in yeast; S. cerevisiae expressing SARS-CoV PLpro, growth rescue; Potency, µM (doses to about 32.9 µM), without a hit: at the top dose activity, positive = growth rescue, hits mostly activators; 0.19% of 330,000 active; AID 485353; also: 0% is about no effect; nearly all actives have a fitted effect of over 55% in size
Pf growth 96h = P. falciparum growth inhibition at 96 hour, primary screen for plastid delayed-death inhibitors; P. falciparum luciferase reporter growth, 96 h; Potency, µM (series often up to 28.7 µM), without a hit: top-dose activity change, negative = inhibition, actives largely listed as inhibitors; 6.9% of 320,000 active; AID 504834; active = well fitted inhibition curve with a large enough effect; inconclusive = small, poorly fitted or top-dose-only effect, or another doubt; inactive = no such curve, though single readings can be large or run the other way; also: % is scaled to controls: 0 for no effect and ±100 for the full control effect
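P. falciparum expressing integrated firefly luciferase grown in erythrocytes (2% hematocrit, 0.05% parasitemia final) with compounds for 96 hours at 37 C, 5% CO2. Growth inhibition read as loss of luminescence after adding luciferase detection reagent.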
Pf growth 48h = P. falciparum growth inhibition at 48 hours (one generation) | P. falciparum luciferase growth in erythrocytes, 48 h | Potency, µM (top dose mostly 28.7 µM), for inactives: top-dose activity change, negative = inhibition, actives largely listed as inhibitors | 5.9% of 310,000 active; active = well fitted inhibition curve with a large enough effect; inconclusive = small, poorly fitted or top-dose-only effect, or another doubt; inactive = no such curve, though single readings can be large or run the other way; also: % is scaled to controls: 0 for no effect and ±100 for the full control effect
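A one-generation exposure of luciferase-tagged malaria parasites in RPMI 1640/Albumax erythrocyte culture, 37 C and 5% CO2. Inhibition is inferred from decreased luminescence after adding detection reagent.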
Active calls of the source: *; ? = inconclusive; nt = not tested or not shown. Rows were chosen to be rich in hits. Some 10% of all compounds tested hit in one or more screens of this group. Unless noted, calls follow the shape of the full dose curve. Potency is read from the fitted curve at half-maximal effect.

SMILES	NS1 inh	SARS PLpro yeast	Pf growth 96h	Pf growth 48h
O=C(Cn1c(=O)c2cccn2c2ccccc21)Nc1cc(F)ccc1F	7.8%	3.8%	-20.9%	-3.1%
COc1ccc(C2CC(c3c(-c4ccccc4)c4cc(Cl)ccc4[nH]c3=O)=NN2S(C)(=O)=O)cc1OC (stereo not drawn)	8.6%	2.1%	?	10.4µM*
Cc1ccc(NC(=O)Cn2cnc([N+](=O)[O-])c2)cc1C	29.1%	10.2%	?	25.7%
Cc1cccc(NC(=O)c2cccc(N3C(=O)C4CCC(C)CC4C3=O)c2)c1C (stereo not drawn)	3.1%	0.4%	37.5%	-28.7%
CC(CN1CCCCC1)OC(=O)/C=C/c1ccccc1 (stereo not drawn)	9.9%	-2.3%	?	35.6%
CC(C)c1onc(C(=O)Nc2ccc3c(c2)OCO3)c1[N+](=O)[O-]	-18.2%	-8.6%	38.6%	7.9%
[O-]/C(=C(\C(=S)Nc1cccc2ccccc12)[n+]1ccccc1)c1ccc(OC(F)F)cc1	nt	-3.1%	14.7µM*	?
O=[N+]([O-])c1cc(S(=O)(=O)NCCN2CCOCC2)ccc1Sc1nnnn1-c1ccccc1	5.4%	16.7%	?	13.1µM*
CCCCn1c(SCC(N)=O)nc2ccc(N3CCOCC3)cc2c1=O	?	12.3%	1.4%	-11.0%
O=C(CSc1ncn[nH]1)Nc1ccc(OCc2ccccc2)cc1	nt	-0.9%	98.8%	228.3%
CC(C)C(NC(=O)c1ccc(C(C)(C)C)cc1)C(=O)NCc1ccccn1 (stereo not drawn)	nt	6.2%	-5.5%	?
COc1cc(/C=N/NC(=O)c2ccc(-c3ccccc3)cc2)cc(OC)c1OC	22.9%	5.9%	16.5µM*	?
Cc1ccc(Sc2ncccc2C(=O)NCC(c2ccc(F)cc2)N2CCOCC2)cc1C (stereo not drawn)	nt	-7.1%	?	11.7µM*
CCCN(CCC)C(=O)C[n+]1cccc(/C=N/O)c1	-10.5%	-2.8%	?	?
C=C(C)C(=O)N1CC2(CC(c3cccc(NC(=O)CC(c4ccccc4)c4ccccc4)c3)=NO2)C[C@H]1C(N)=O (stereo partly drawn)	-4.3%	3.8%	?	?
CC1CCN(Cc2nnnn2CCCC(=O)NCCN2CCOCC2)CC1	5.8%	-3.6%	-11.7%	8.5%
CCOC(=O)c1c(NC(=O)C(C)Sc2cccc[n+]2[O-])sc2c1CCN(Cc1ccccc1)C2 (stereo not drawn)	1.4%	9.7%	5.22µM*	9.28µM*
Cc1ccc(-c2csc3ncnc(SCC(=O)NCC4CCCO4)c23)cc1 (stereo not drawn)	nt	4.7%	?	?
Cc1ccc2c(c1)c(-c1csc(N)n1)c(C)n2C	5.7%	10.7%	0.7%	nt
O=C(Cc1ccc(S(=O)(=O)N2CCOCC2)s1)N(Cc1ccccc1)c1ccccc1	nt	-0.5%	2.33µM*	9.28µM*
Cc1cccc(NC(=O)CN(CC2CCCO2)C(=O)c2oc3ccccc3c2C)c1C (stereo not drawn)	nt	1.4%	-24.5%	?
COc1cccc(C2CC(c3cccc(Br)c3)n3ncnc3N2)c1 (stereo not drawn)	-20.0%	4.2%	11.7µM*	-4.6%
CC(NC(=O)c1ccc(OC2CCN(Cc3ccccn3)CC2)cc1)c1ccccc1 (stereo not drawn)	-1.0%	0.3%	11.7µM*	?
CC(=O)N/C(=C\c1ccc(F)cc1)C(=O)OCc1ccccc1	4.2%	0.4%	?	3.2%
Cc1ccc(NS(=O)(=O)c2cc(OCC(N)=O)c(C)cc2Cl)cc1C	2.0%	-5.9%	?	11.7µM*
SMILES	NS1 inh	SARS PLpro yeast	Pf growth 96h	Pf growth 48h
CC1CCCC(C)N1C(=O)CCN1C(=O)C2C3C=CC(C3)C2C1=O (stereo not drawn)	5.3%	0.9%	1.65µM*	26.8%
O=[N+]([O-])c1cc(C(F)(F)F)ccc1N1CCN(CCO)CC1	nt	1.2%	-16.8%	4.6%
CCN(CC)CCCN(Cc1cc2cc3c(cc2[nH]c1=O)OCO3)C(=O)Nc1ccccc1OC	0.2%	-1.1%	10.4µM*	?
Cc1ccc(OCCC(=O)OC(C)C(=O)Nc2ccc(Cl)cn2)cc1 (stereo not drawn)	nt	-2.1%	-2.7%	0.0%
Oc1cccc2nc3ccccc3nc12	-36.2%	-6.5%	11.7µM*	?
Cc1cc(C)cc(N2C(N)=NC(N)=NC2c2ccccc2F)c1 (stereo not drawn)	2.6%	4.0%	35.7%	3.29µM*
O=C(CSc1nc2ncc(Cl)cc2[nH]1)N(Cc1ccccc1)C1CCS(=O)(=O)C1 (stereo not drawn)	nt	0.0%	13.5%	1.7%
CN(C)CCN(C(=O)c1ccc2c(c1)CCCC2)c1nc2cc3c(cc2s1)OCCO3	-7.2%	-0.4%	-17.1%	14.0%
COc1ccc2c(c1)c(C(=O)CNc1nc(C)cs1)c(C)n2C	-20.1%	-31.9%	2.94µM*	?
Cc1ccc(O)c(-c2cc(C(F)(F)F)[nH]n2)c1	-36.6%	-4.2%	14.7µM*	?
CCC(C)(C)n1nnnc1C(c1cccnc1)N1CCCC(C)C1 (stereo not drawn)	1.5%	-1.3%	5.5%	?
O=C(Nc1cccc(Cl)c1)N(Cc1nc2ccccc2c(=O)[nH]1)Cc1cccs1	-1.5%	18.8%	?	7.38µM*
C=CCn1c(-c2ccc(OC)cc2)csc1=Nc1c(C)n(C)n(-c2ccccc2)c1=O	-7.9%	0.5%	14.7µM*	nt
CC1(C)N=C(N)N=C(N)N1c1ccc(OCCCOc2ccccc2)c(Cl)c1	-6.6%	0.6%	0.0233µM*	0.0262µM*
CCNC(=S)NN=C1c2ccccc2-c2ccccc21	nt	0.6%	4.65µM*	-18.5%
CCOc1cc(C2C(C#N)=C(N)SC(N)=C2C#N)ccc1OCCN1CCOCC1	6.5%	2.1%	nt	9.28µM*
COc1ccccc1NS(=O)(=O)c1cc(NC(=O)C2CCCC2)ccc1N1CCOCC1	nt	0.2%	-48.9%	?
COc1cc(/C=N/n2cc(-c3ccccc3)[nH]c2=S)cc(OC)c1O	2.6%	-3.4%	?	11.7µM*
COc1ccccc1OCC(=O)NCC1CCCN(C(=O)c2ccccc2C(C)=O)C1 (stereo not drawn)	-4.1%	3.0%	16.5µM*	6.5%
Cc1oc(S(=O)(=O)N2CCOCC2)cc1C(=O)Nc1ccc(Cl)cc1	0.9%	0.2%	-19.9%	18.2%
COc1ccc(CN2C(=O)C(C)Nc3ncnc(N4CCN(c5ccccn5)CC4)c32)cc1 (stereo not drawn)	nt	-14.2%	nt	nt
COc1ccc(CCC(=O)Nc2ccc(OC)c(S(=O)(=O)N3CCCCC3)c2)cc1OC	nt	-4.7%	?	?
CCOC(=O)c1ccc(-n2cccc2/C=C2\NC(=O)NC2=O)cc1	nt	-4.8%	42.8%	11.4%
COc1ccc(-n2c(C)cc(/C=C3/SC(=S)N(C)C3=O)c2C)cc1	-1.0%	-7.8%	0.329µM*	41.3%
O=C(CN1C(=O)C(=O)N(C2CCCC2)C1=O)NCCc1ccc(Cl)cc1Cl	nt	-1.7%	14.0%	21.7%
COc1ccc(CCNC2CC(C)N(C)CC2C)cc1OC (stereo not drawn)	-3.5%	-2.4%	?	2.1%
